ChEMBL document CHEMBL3433997, “St. Jude Leishmania screening dataset” (2016)
Where “and” joins values, the source holds several entries; their conditions need not be identical. Equal entries are not always repeated.

How the values were obtained:
Format in all cases: functional
[1] = biological target: Solute carrier family 2, facilitated glucose transporter member 1 (Homo sapiens) (UniProt P11166); assay: ST_JUDE_LEISH: Cytotoxicity at 2uM final concentration against transgenic Leishmania Mexicana promastigotes LmGLUT1 that are glucose transport deficient and complemented with the human glucose transporter GLUT1. Activity is measured by DNA content using SYBR green in vitro
Solute carrier family 2, facilitated glucose transporter member 1 (Homo sapiens), sequence (P11166 whole entry): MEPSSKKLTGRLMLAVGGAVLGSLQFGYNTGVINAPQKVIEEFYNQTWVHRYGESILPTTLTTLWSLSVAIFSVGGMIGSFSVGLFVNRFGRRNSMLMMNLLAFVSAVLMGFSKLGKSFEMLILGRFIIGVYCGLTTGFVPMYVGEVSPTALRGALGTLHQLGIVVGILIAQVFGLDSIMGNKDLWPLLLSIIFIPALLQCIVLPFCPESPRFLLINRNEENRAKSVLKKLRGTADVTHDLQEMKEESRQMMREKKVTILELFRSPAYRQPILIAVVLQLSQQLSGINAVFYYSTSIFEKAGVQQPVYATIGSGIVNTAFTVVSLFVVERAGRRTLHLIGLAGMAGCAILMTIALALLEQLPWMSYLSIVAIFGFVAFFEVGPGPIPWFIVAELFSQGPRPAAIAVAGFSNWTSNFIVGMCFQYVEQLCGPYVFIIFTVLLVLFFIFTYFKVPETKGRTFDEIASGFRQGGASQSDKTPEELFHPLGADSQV

[2] = biological target: Hexose transporter 1 (Plasmodium falciparum) (UniProt O97467); assay: ST_JUDE_LEISH: Cytotoxicity at 2uM final concentration against transgenic Leishmania Mexicana promastigotes LmPfHT that are glucose transport deficient and complemented with the Plasmodium falciparum hexose transporter. Activity is measured by DNA content using SYBR green in vitro
[3] = biological target: Glucose transporter (Leishmania mexicana) (UniProt O61059); assay: ST_JUDE_LEISH: Cytotoxicity at 2uM final concentration against transgenic Leishmania Mexicana promastigotes LmGT2 that are glucose transport deficient and complemented with the L. Mexicana glucose transporter 2. Activity is measured by DNA content using SYBR green in vitro

Row | Compound | inhibition [1] | inhibition [2] | inhibition [3]
1 | CC(=O)C1(c2ccccc2)CCN(CCC2(c3ccc(Cl)c(Cl)c3)CN(C(=O)C3CCCC3)CCO2)CC1 (stereo unspecified) | 4.09% | 3.1% | 0.75%
2 | C/C=C1/CN2CC[C@H]1C[C@H]2[C@H](O)c1ccnc2ccc(OC)cc12 | -0.87% | -2.22% | 2.08%
3 | COc1ccc(CC(C)NCC(O)c2cccc(Cl)c2)cc1C (stereo unspecified) | 7.48% | 5.85% | 7.3%
4 | CC[C@H]1CN2CC[C@@H]1C[C@H]2[C@H](O)c1cc[n+]([O-])c2ccc(OC)cc12 | -2.84% | -0.91% | -1.06%
5 | Cc1cccc(C(=O)Nc2ccnc(N(C)C3CCN(Cc4cccc(O)c4)CC3)c2)c1 | 3.06% | 1.84% | 3.85%
6 | CNC(=O)c1ccc2[nH]cc(C3CCN(CC4CCC(NC(=O)/C=C/c5ccccc5Cl)CC4)CC3)c2c1 (stereo unspecified) | 10.8% | 9.61% | 8.45%
7 | CC(=O)Nc1ccc2[nH]cc(C3CCN(CC4CCN(C(=O)/C=C/c5ccc(Cl)c(Cl)c5)CC4)CC3)c2c1 | 0.82% | -0.9% | 3.23%
8 | CC[C@H]1CN2CC[C@@H]1C[C@H]2[C@H](O)c1cc(-c2cccnc2)nc2ccc(OC)cc12 | 4.01% | 4.01% | 4.02%
9 | O=C(/C=C/c1ccccc1O)NC1CCC(CN2CCC(c3c[nH]c4ccccc34)CC2)CC1 (stereo unspecified) | -0.75% and -1.89% | 0.85% and 0.08% | -1.86% and -3.26%
10 | OC1(c2ccc(Cl)c(C(F)(F)F)c2)CCN(CCOC2c3ccccc3CSc3ccc(Cl)cc32)CC1 (stereo unspecified) | 2.52% | 1.04% | 2.27%
11 | O=C(C=Cc1ccc(-c2ccccc2)cc1)NC1CCC(CN2CCC(c3c[nH]c4ccccc34)CC2)CC1 (stereo unspecified) | 6.41% and 5.7% | 7.57% and 7.18% | 6.53% and 3.78%
12 | CCOC(C(=O)OCC1CCCN(C)C1)(c1ccccc1)c1ccccc1 (stereo unspecified) | 4.97% | 4.46% | 5.83%
13 | O=C(C=Cc1ccccc1C(F)(F)F)NC1CCC(CN2CCC(c3c[nH]c4ccccc34)CC2)CC1 (stereo unspecified) | 8.82% and 9.04% | 5.1% and 5.78% | 5.23% and 4.7%
14 | COCCNCc1ccc(-c2cccc(CN(C(=O)CCC3CCCC3)C3CCN(Cc4ccccc4)CC3)c2)cc1 | -4.16% | 1.28% | -1.05%
15 | COc1cc(/C=C/C(=O)NC2CCC(CN3CCC(c4c[nH]c5ccccc45)CC3)CC2)ccc1O (stereo unspecified) | 0.32% and 3.25% | 1.97% and 2.79% | 1.02% and 1.53%
16 | N#Cc1c(Cl)cccc1Oc1ccc(S(=O)(=O)N2CCC(CN3CCC(c4c[nH]c5ccccc45)CC3)CC2)cc1 | 1.64% | -0.14% | -0.73%

Row | Compound | inhibition [1] | inhibition [2] | inhibition [3]
17 | Cc1cc(C(=O)NC2CCN(CC3(c4ccc(Cl)cc4)CCC3)CC2)on1 | 0.83% | -0.05% | 0.13%
18 | CCOC(=O)CCCN1C(=O)CN=C(c2ccccc2)c2cc(Cl)ccc21 | -1.02% | 0.13% | 3.48%
19 | CC[C@H]1CN2CC[C@@H]1C[C@H]2[C@H](O)c1ccnc2ccc(Cl)cc12 | 2.97% | 3.95% | 3.25%
20 | CSc1ccc(C[C@@H](C)NC[C@H](O)c2cccc(Cl)c2)cc1 | 2.36% | 1.34% | 2.94%
21 | CN1CCN(c2ccc3[nH]c(-c4ccc5[nH]c(-c6ccc(O)cc6)nc5c4)nc3c2)CC1 | 4.92% | 5.09% | 2.92%
22 | CN(c1cc(NC(=O)c2ccc(F)cc2)ccn1)C1CCN(Cc2cccc(F)c2)CC1 | 2.51% | 6.07% | 3.83%
23 | Cc1ccc2[nH]cc(C3CCN(CC4CCC(NC(=O)/C=C/c5ccc(Cl)c(Cl)c5)CC4)CC3)c2c1 (stereo unspecified) | 4.11% and 12% | 3.18% and 11.1% | -1.76% and 10.5%
24 | O=C(NC1CCN(CC2(c3ccc(Cl)cc3)CCC2)CC1)c1cc[nH]n1 | 1.71% | -0.69% | -1.02%
25 | CC[C@H]1CN2CC[C@H]1C[C@H]2[C@H](O)c1cc(/C=C/c2ccc(F)cc2)nc2ccc(OC)cc12 | 4.05% | 1.87% | 2.03%
26 | CN1CC=C(c2c[nH]c3ccc(OCc4ccccc4)cc23)CC1 | 16.2% | 14.4% | 14.7%
27 | CC(Cc1ccc(SCCSc2ccccc2)cc1)NCC(O)c1cccc(Cl)c1 (stereo unspecified) | 0.69% | -0.5% | 1.16%
28 | N=C(N)NC(=O)Nc1ccc([N+](=O)[O-])c(Cl)c1 | 0.15% | 1.53% | 0.59%
29 | O=C(/C=C/c1ccc(Cl)c(Cl)c1)N1CCC2CC(N3CCC(c4c[nH]c5ccccc45)CC3)CCC2C1 (stereo unspecified) | 3.41% | -0.87% | 0.24%
30 | CCN1CC=C(c2c[nH]c3ccccc23)CC1 | 0.74% | 1.07% | 0.73%
31 | O=S(=O)(NC1CCC(CN2CCC(c3c[nH]c4ccccc34)CC2)CC1)c1ccc(Cl)c(Cl)c1 (stereo unspecified) | -2.62% | -1.92% | -2.55%
32 | COc1cccc(C2(NC[C@@H](O)[C@H](Cc3ccccc3)NC(=O)c3ccccc3)CCCCC2)c1 | 0.07% | -1.37% | -4.56%
